Laboratory results published in PubChem BioAssay AID720518 (National Center for Advancing Translational Sciences (NCATS), 2013).
Results filed as inconclusive are left out. Where a call stands in place of a potency, no number is given. Active and inactive are the calls of the source. The call rests on the fitted dose curve.

Experiment: qHTS for Inhibitors of Cell Surface uPA Generation: Wild-type Protective Antigen (WT-PrAg) Counterscreen for Cherry-picked Compounds
Conditions: cells, WT protective antigen toxicity counterscreen; series mostly up to 115 µM
Potency means the concentration at half of the fitted maximal effect.

SMILES	Potency
O=C1[C@H]2[C@@H](c3ccc(F)cc3)N3C(=O)N(c4cccc(F)c4)C(=O)[C@@]3(Cc3ccc(Cl)cc3)[C@H]2C(=O)N1C1CCCCC1	inactive
COC(=O)C1=CN(Cc2ccc(F)cc2)C=C(C(=O)OC)C1c1ccc(O)c(OC)c1	inactive
Cc1ccc(CN2CCN(Cc3cc4ccccc4o3)CC2CCO)cc1 (centres undefined)	inactive
COc1cc(NS(=O)(=O)c2ccc(NC(=S)NC(=O)COc3ccccc3OC)cc2)nc(OC)n1	inactive
COc1cccc(-n2c(SCC(=O)Nc3cc(C)on3)nc3c([nH]c4ccccc43)c2=O)c1	inactive
COCc1cc(C)nc2sc(C(=O)Nc3nccs3)c(N)c12	inactive
CCn1c(SC(C)C(=O)NC2CCCC2)nc2cc(S(N)(=O)=O)ccc21 (centres undefined)	inactive
CCCCCn1c(=O)c(C(=O)Nc2ccccn2)c(O)c2ccccc21	inactive
Cc1ccnc(NC(=O)CCNS(=O)(=O)c2ccc(C)c(C)c2)c1	inactive
COc1cc(C(=O)Nc2nnc(C)s2)cc(OC)c1OC	inactive
CC1Cc2nc(SCC(=O)Nc3ccc4c(c3)OCO4)n(-c3ccc(F)cc3)c(=O)c2S1 (centres undefined)	inactive
CC1CCN(C2=C(NS(=O)(=O)c3ccc(Br)cc3)C(=O)c3ccccc3C2=O)CC1	inactive
COc1ccc2[nH]cc(S(=O)(=O)c3ccc(C(C)C)cc3)c(=O)c2c1	inactive
C[C@H]([C@H](O)c1ccccc1)N(C)C(=O)CN	inactive
CC1CCCN(C(=O)c2ccc(CNc3c(N4CCCCC4)c(=O)c3=O)cc2)C1 (centres undefined)	inactive
CC1=C(C(=O)OCc2ccccc2)C(c2cccc([N+](=O)[O-])c2)NC(=O)N1 (centres undefined)	inactive
COc1ccc(S(=O)(=O)c2c(O)c3ccc(C(=O)Nc4ccccc4)cc3[nH]c2=O)cc1	inactive
CCS(=O)c1scc(-c2ccc(Cl)cc2)c1C#N (centres undefined)	inactive
COc1ccccc1C(=O)Nc1cccc(C(=O)c2ccccc2)c1	inactive
CCOc1ccc(NS(=O)(=O)c2ccc(C(=O)N3CCC3)cc2)cc1	inactive

SMILES	Potency
O=C(O)CNC(=S)N(Cc1ccccc1)Cc1cccnc1	inactive
Cc1cccc(NC(=O)C2CCCN(S(=O)(=O)c3ccc4[nH]c(=O)ccc4c3)C2)c1 (centres undefined)	inactive
N#CCC(=O)N/N=C/c1ccc(OCC(=O)Nc2ccc(F)cc2)cc1	inactive
COc1ccc(C(=O)CC2(C(=O)O)CCCCC2)cc1	inactive
O=C1OCC/C1=C\c1ccc(O)cc1	inactive
O=C(Cn1cnc2c(OCc3ccccc3)ncnc21)NCCCN1CCCC1=O	inactive
NC(=O)c1cc2c3ccccc3ccn2c1-c1ccccc1	inactive
S=C(Nc1ccccc1Cl)N1CCCC(c2ccccc2)=N1	16.5 µM (active)
COC(C[C@H](O)[C@H](C)[C@@H](O)COCc1ccccc1)OC	inactive
CCN(c1ccccc1)S(=O)(=O)c1ccc(NC(=O)c2ccco2)cc1	inactive
COCCNC(=O)C(c1c[nH]c2ccccc12)N(C(=O)c1snc(C(N)=O)c1N)c1cccc(OC)c1 (centres undefined)	inactive
COc1ccc(NS(=O)(=O)c2cc(NS(=O)(=O)c3cc(C(=O)O)ccc3OC)ccc2C)cc1	inactive
CNC(=S)N1C2CCCC1CC(NC(=O)c1ccc(F)cc1)C2 (centres undefined)	inactive
O=C(O)c1ccccc1/C=N/NC(=S)NC1CCCCC1	inactive
CCc1ccc(NCc2nc(-c3ccccc3)no2)cc1	inactive
COc1ccc(CNC(=O)C2CCC(CNS(=O)(=O)c3ccc(C)cc3)CC2)cc1 (centres undefined)	inactive
Cc1ccccc1C(=O)Nc1ccccc1N1CCCCC1	inactive
CC(=O)Nc1nc2ccccc2[nH]1	inactive
CC(C)(O)C#Cc1ccc(C(=O)N2CCCC(CCC(=O)NCc3ccccc3F)C2)cc1 (centres undefined)	inactive
